# Measurements published in the antibiotic and cytotoxicity screens of Wong et al. (2023).
# About 3,300 (8.5%) of roughly 39,000 compounds were called active. Many of the other results were omitted from the sample, so actives are more common in it than they were.
# System: HepG2
# Experiment: cytotoxicity call (relative viability < 0.9)
# Conditions: 10 µM
row,Compound,cytotoxicity call
1,CC(C)NC(=O)Nc1cccc2c1O[C@H](CN(C)Cc1ccc3c(c1)OCO3)[C@@H](C)CN([C@@H](C)CO)C2=O,inactive
2,Cc1noc(C)c1S(=O)(=O)N(C)C[C@H]1OCCCC[C@@H](C)Oc2ccc(NS(C)(=O)=O)cc2C(=O)N([C@H](C)CO)C[C@@H]1C,inactive
3,Cc1noc(C)c1S(=O)(=O)N(C)C[C@H]1Oc2ccc(NC(=O)Nc3ccc4c(c3)OCO4)cc2C(=O)N([C@@H](C)CO)C[C@H]1C,inactive
4,C=CC[C@@H](CC(=O)N(CCO)Cc1ccccc1)C(=O)N[C@H](COC(=O)[C@@H](CC=C)CC(=O)OC(C)(C)C)Cc1c[nH]c2ccccc12,inactive
5,CCCCOc1ccc(CC(=O)NO)cc1,active
6,C[C@@H]1CN([C@H](C)CO)C(=O)Cc2cc(NS(=O)(=O)c3ccccc3)ccc2O[C@H]1CN(C)S(=O)(=O)c1cn(C)cn1,active
7,Cc1noc(C)c1NC(=O)N(C)C[C@H]1Oc2ccc(NC(=O)C3CC3)cc2CC(=O)N([C@@H](C)CO)C[C@@H]1C,inactive
8,Cc1ccc(S(=O)(=O)Nc2ccc3c(c2)C(=O)N([C@@H](C)CO)C[C@@H](C)[C@@H](CN(C)C(=O)NC2CCCCC2)OCCCC[C@@H](C)O3)cc1,inactive
9,C[C@@H]1CN([C@@H](C)CO)C(=O)Cc2cc(NS(=O)(=O)c3cn(C)cn3)ccc2O[C@@H]1CN(C)S(=O)(=O)c1ccc(Cl)cc1,inactive
10,C[C@H](CO)N1C[C@H](C)[C@@H](CN(C)S(C)(=O)=O)OCCCC[C@H](C)Oc2ccc(NS(C)(=O)=O)cc2C1=O,inactive
11,C[C@@H]1CN([C@@H](C)CO)C(=O)c2cccc(NS(=O)(=O)c3cn(C)cn3)c2O[C@@H]1CN(C)Cc1ccc(C(=O)O)cc1,inactive
12,C[C@H]1CN([C@@H](C)CO)C(=O)c2cc(-c3ccc(F)cc3)cnc2O[C@H]1CN(C)C(=O)Cc1ccccn1,inactive
13,CN(C)C(=O)CN1C[C@]23CN(Cc4cnn(C)c4)C[C@@H](C[C@@H]2S1(=O)=O)O3,inactive
14,C[C@H](CO)N1C[C@H](C)[C@H](CN(C)C(=O)Nc2ccc(F)cc2)OCCCC[C@H](C)Oc2ccc(NC(=O)c3ccccc3)cc2C1=O,inactive
15,Cc1noc(C)c1S(=O)(=O)Nc1ccc2c(c1)CC(=O)N([C@H](C)CO)C[C@H](C)[C@H](CN(C)S(C)(=O)=O)O2,inactive
16,COc1ccc(NC(=O)N(C)C[C@H]2Oc3c(NC(=O)c4cnccn4)cccc3C(=O)N([C@H](C)CO)C[C@H]2C)cc1,inactive
17,COc1ccc2c3c(n(c2c1)C)[C@H](CO)N(C[C@]13CCN(CC1)C(=O)C1CCOCC1)C(=O)C1CCOCC1,inactive
18,Cn1cc(-c2[nH]c3cc(NC(=O)[C@H](N)C4CCCCC4)cc4c3c2C=NNC4=O)cn1,active
19,C[C@H](CO)N1C[C@H](C)[C@@H](CN(C)C(=O)Nc2ccccc2)Oc2ccc(NC(=O)Cn3cnnn3)cc2CC1=O,inactive
20,CN(C)CC(=O)N1CC(=O)N2[C@@H](CO)[C@H](c3ccc(C#Cc4cccnc4)cc3)[C@@H]2C1,inactive
21,COc1ccc(NC(=O)O[C@H]2[C@H](OC(=O)Nc3ccccc3-c3ccccc3)[C@H](OC(=O)Nc3ccccc3-c3ccccc3)[C@@H](OC)O[C@@H]2CO)cc1,inactive
22,COc1ccccc1O,inactive
23,Cc1noc(C)c1NC(=O)Nc1ccc2c(c1)C(=O)N([C@H](C)CO)C[C@H](C)[C@H](CN(C)Cc1ccc(-c3ccccc3)cc1)O2,inactive
24,COc1ccc(CN(C)C[C@H]2OCCCC[C@H](C)Oc3ccc(NC(=O)NC4CCCCC4)cc3C(=O)N([C@H](C)CO)C[C@H]2C)cc1,inactive
25,COC(=O)CCCCCCC(=O)Nc1ccc([C@H]2O[C@H](CSc3nc(-c4ccccc4)c(-c4ccccc4)o3)C[C@H](c3ccc(NC(=O)CCCCCCC(=O)OC)cc3)O2)cc1,inactive
26,C[C@@H]1CN([C@H](C)CO)C(=O)c2cc(NC(=O)CCC(F)(F)F)ccc2O[C@@H](C)CCCCO[C@@H]1CN(C)Cc1ccc(Cl)c(Cl)c1,active

row,Compound,cytotoxicity call
1,C=CCN(C(=O)[C@H]1N(C(C)(C)CO)C(=O)[C@H]2[C@H](C(=O)O)[C@@H]3C=C[C@@]21O3)C(C)(C)C,inactive
2,C[n+]1ccc(/C2=C3\C=CC(=N3)/C(c3cc[n+](C)cc3)=c3/cc/c4[n]3[Fe][n]3c2ccc3/C(c2cc[n+](C)cc2)=C2/C=CC(=N2)\C=4c2cc[n+](C)cc2)cc1,active
3,COc1ccc([C@H]([C@@H](O)Cc2ccccc2)N(CC#C[C@@H](O)c2ccccc2)[C@@H](Cc2ccccc2)C(OC)OC)cc1,inactive
4,C[C@H](CO)N1C[C@H](C)[C@H](CN(C)C(=O)NC2CCCCC2)OCCCC[C@H](C)Oc2ccc(NS(=O)(=O)c3ccccc3)cc2C1=O,active
5,C[C@H](CO)N1C[C@H](C)[C@H](CN(C)Cc2ccc(C(=O)O)cc2)Oc2ccc(NC(=O)Nc3cccc4ccccc34)cc2C1=O,inactive
6,COc1cccc(C(=O)Nc2ccc3c(c2)C(=O)N(C)[C@@H]2CC[C@@H](CC(=O)NCC4CC4)O[C@@H]2CO3)c1,inactive
7,C[C@H]1CN([C@@H](C)CO)C(=O)CCCn2nncc2CO[C@@H]1CN(C)C(=O)C1CC1,inactive
8,C[C@@H]1CN([C@H](C)CO)C(=O)Cc2cc(NC(=O)Nc3ccc(F)cc3)ccc2O[C@H]1CN(C)Cc1ccc(C(F)(F)F)cc1,active
9,Cc1ccc(S(=O)(=O)N(C)C[C@H]2Oc3ccc(NS(=O)(=O)c4ccc(F)cc4)cc3CC(=O)N([C@@H](C)CO)C[C@H]2C)cc1,inactive
10,O=C(C[C@@H]1CC[C@H]2[C@@H](COC[C@@H](O)CN2Cc2cc(F)ccc2F)O1)N[C@H]1CCN(Cc2ccccc2)C1,inactive
11,C[C@@H]1CN([C@H](C)CO)C(=O)Cc2cc(NC(=O)Nc3ccc(C(F)(F)F)cc3)ccc2O[C@H]1CN(C)Cc1ccc2c(c1)OCO2,inactive
12,C[C@@H]1CN([C@@H](C)CO)C(=O)Cc2cc(NC(=O)Nc3cccc4ccccc34)ccc2O[C@H]1CN(C)Cc1ccccc1,inactive
13,COc1ccc(NC(=O)Nc2ccc3c(c2)C(=O)N([C@@H](C)CO)C[C@H](C)[C@H](CN(C)Cc2ccc(C(F)(F)F)cc2)OCCCC[C@H](C)O3)cc1,active
14,O=C(C[C@H]1CC[C@H](NC(=O)c2cccnc2)[C@@H](CO)O1)NCCN1CCCCC1,inactive
15,Cc1ccc(S(=O)(=O)Nc2cccc3c2O[C@H](CN(C)C(=O)Nc2ccc(C(F)(F)F)cc2)[C@H](C)CN([C@H](C)CO)C3=O)cc1,inactive
16,Cc1ccc(-c2cnc3c(c2)C(=O)N([C@H](C)CO)C[C@H](C)[C@@H](CN(C)C(=O)Cc2ccncc2)O3)cc1,inactive
17,Cc1ccccc1S(=O)(=O)N1C[C@H](O)COC[C@H]2O[C@H](CC(=O)NCc3ccccc3Cl)CC[C@@H]21,inactive
18,Cc1ccc(S(=O)(=O)N(C)C[C@H]2OCCCC[C@H](C)Oc3ccc(NC(=O)Nc4ccc(C(F)(F)F)cc4)cc3C(=O)N([C@H](C)CO)C[C@@H]2C)cc1,inactive
19,COc1cc(OC)c(NC(=O)Cn2c(=O)n(-c3ccc(CC(=O)NC[C@H]4CCCO4)cc3)c(=O)c3ccccc32)cc1Cl,inactive
20,COc1ccc(NC(=O)Nc2ccc3c(c2)CC(=O)N([C@@H](C)CO)C[C@@H](C)[C@H](CN(C)S(=O)(=O)c2cn(C)cn2)O3)cc1,inactive
21,C[C@@H]1CCCCO[C@H](CN(C)CC2CCCCC2)[C@@H](C)CN([C@H](C)CO)C(=O)c2cc(NC(=O)Nc3ccc4c(c3)OCO4)ccc2O1,inactive
22,C[C@@H]1CN([C@@H](C)CO)C(=O)c2cccc(NC(=O)Nc3ccc(C(F)(F)F)cc3)c2O[C@H]1CN(C)Cc1ccc(Cl)c(Cl)c1,active
23,CN(C)CC#Cc1ccc([C@H]2[C@@H](CO)N3CCCCN(C(=O)CN(C)C)C[C@@H]23)cc1,inactive
24,C[C@H](CO)N1C[C@H](C)[C@H](CN(C)Cc2ccc(C(F)(F)F)cc2)OCCCC[C@H](C)Oc2ccc(NS(=O)(=O)c3ccc(Cl)cc3)cc2C1=O,active
25,COc1ccc(NC(=O)Nc2ccc3c(c2)C(=O)N([C@H](C)CO)C[C@H](C)[C@H](CN(C)Cc2ccccc2)OCCCC[C@@H](C)O3)cc1,inactive
26,CN1C(=O)c2cc(NC(=O)c3cnccn3)ccc2OC[C@H]2O[C@H](CC(=O)N[C@H]3CCN(Cc4ccccc4)C3)CC[C@@H]21,inactive
